Data from PubChem BioAssay.

test: inhibitors of the yeast RAM network, pilot screen, dse1pr::URA3 reporter, 5-FOA selection (AID 869);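 note: 0% = DMSO wells with no growth and 100% = 10 µM 1-NA-PP1 with full growth; RAM network block rescues cells from 5-FOA so hits raise OD615 growth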; details: S. cerevisiae dse1pr::URA3 5-FOA growth, OD615, 2 d; at 10 µM; hits give high values; strain carries analog-sensitive mutant Cbk1 kinase;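 active = inhibition over a set limit, the all-compound mean plus 3 SD, in both replicate runs; inconclusive = over that limit in just one replicate run; inactive = at or under that limit in both runs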

inhibition, inactive:
COc1ccc(OC)c(NC(=O)NC2(C(F)(F)F)Oc3ccccc3O2)c1 0.25%, COc1ccc(S(=O)(=O)NCc2ccc3c(c2)cc(C)n3C)cc1 1.31%, COc1ccc(C(c2sc3nc(C)nn3c2O)N2CCC(C(N)=O)CC2)cc1OC (stereo not given) 1.54%, CCN(CC)CCNC(=O)Cn1cnc2sc(C)c(S(=O)(=O)N3CCOCC3)c2c1=O 0.39%, C=C(C)Cn1c(CNC(C)=O)nc2ccccc21 0.645%, CCOc1ccc(Cn2nnc(C(=O)NCCc3ccccc3)c2N)cc1 2.5%, CC(C)c1nc(SCC(=O)Nc2ccc3c(c2)OCCO3)c2c(=O)n(C)c(=O)n(C)c2n1 3.59%, COc1ccc(OC)c(NC(=O)c2cnc3n(c2=O)CCS3)c1 2.48%, Cc1[nH]c2ccc(-c3n[nH]c(=S)n3C)cc2c1C 1.31%, COc1ccccc1-c1c(C#N)c(SCC(=O)N2CCCC2)nc(C)c1C(N)=O 1.73%, COc1ccc(C2N3CC4(C)CN2CC(C)(C3)C4)cc1OC (stereo not given) 1.08%, O=S(=O)(NCCOCCNS(=O)(=O)c1ccccc1)c1ccccc1 0.05%, CC(C)(C)NC(=O)c1ccc(NC(=O)C2COc3ccccc3O2)cc1 (stereo not given) 1.9%, O=C(Cn1c(=O)oc2cc(S(=O)(=O)N3CCOCC3)ccc21)N1CCc2ccccc2C1 2.44%, COC(=O)c1ccc(N2C(=O)CC(Sc3n[nH]c(C)n3)C2=O)cc1 (stereo not given) 1.42%, COc1cc(C(=O)Nc2cccc(-c3nc4ccccc4o3)c2C)cc(OC)c1OC 2.46%, Cc1ccc(C(=O)CC(C(=O)O)c2cn(CCC#N)c3ccccc23)cc1 (stereo not given) 0.735%, CC1=C(C(=O)OC2CCCCCCC2)C(c2ccc(O)cc2)NC(=O)N1 (stereo not given) 1.85%, COc1nc(NC(C)(C)C)nc(Oc2ccc(=O)n(C)n2)n1 0.495%, CC(CCc1ccco1)NC(=O)Cn1nc(Cc2ccncc2)c2ccccc2c1=O (stereo not given) 2.26%, CSc1nc2c(c(=O)n1-c1ccc(F)cc1)SCC2 2.19%, COc1ccc(NC(=O)C2CCN(S(=O)(=O)c3cccnc3)CC2)cc1Cl 1.77%, Nn1c(SCC(=O)Nc2ccc(F)cc2)nnc1-c1ccccn1 1.88%, COc1ccccc1C1C=C(c2ccccc2)Nc2nnnn21 (stereo not given) 0.05%, CC1CCN(CC(O)COc2cccc(F)c2)CC1 (stereo not given) -0.65%, COc1ccc(Cl)cc1Nc1nc(N2CCCC2)nc(N2CCCC2)n1 0.095%, Clc1ccccc1C1CC(c2ccccc2)Nc2ncnn21 (stereo not given) 2.05%, CCN(CCCNS(=O)(=O)c1ccc2c(c1)CCN2C(C)=O)c1cccc(C)c1 0.28%, Nc1c(S(=O)(=O)c2ccccc2)c2nc3ccccc3nc2n1Cc1ccco1 2.83%, O=C(c1cc(F)c(F)cc1Cl)N1CCCCC1 2.08%, CC(=O)N1CCc2c(sc(NC(=O)C3CC3)c2-c2nc3ccccc3s2)C1 1.99%, CC1=CC(C)(C)N(C(=O)CSc2nnc(-c3ccccc3)o2)c2ccc(C)cc21 0.325%, O=C(NCCC1=CCCCC1)NC1CCCCC1 1.33%, Cn1c(C(=O)N2CCCC2)cc2c(=O)n(C)c3ccccc3c21 2.04%, COc1ccc(C2C(C(=O)NCCN3CCOCC3)c3ccccc3C(=O)N2C)cc1OC (stereo not given) 1.24%, CCOc1ccc2nc(NC(=O)Nc3cccs3)sc2c1 1.08%, CC(=O)N1CCC(Nc2ccc(C)cc2)CC1 -0.41%, CC(C)Sc1nc(-c2cccs2)nc2c1c(=O)n(C)c(=O)n2C 1.46%, CC(=O)Nc1cc(NC(C)=O)c(CC(C)C)s1 0.44%, Cc1cc(C)c(NC(=O)C(C)(C)C)c(Cl)c1 1.72%
